# Source: PubChem BioAssay (NCATS)
# Several values for one entry are separate records, joined by “and”; a condition that tells them apart may be missing. Equal values may be shown once. Inconclusive results are not listed. Activity calls are given as the source filed them. Unless noted, the call rests on the fitted dose curve; in most records, active means well fitted curve in either direction with a large enough effect (not every such curve was filed as active); inconclusive means small, poorly fitted or top-dose-only effect, or another doubt; inactive means flat fitted curve, though single readings scatter.
# Columns and labels:
# [1] = target: Cytochrome P450 1A2 (Homo sapiens) (UniProt P05177); assay: p450-cyp1a2 (AID 410; calls by dose curve; further: potency means the concentration at half of the fitted maximal effect;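 on activity change, negative = inhibition: -100% = full effect of reference inhibitor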)
# How it was run: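 Human CYP1A2 (20nM) demethylated Luciferin-ME at its Km (100uM) in 100mM KPO4. After 10 min compound preincubation, NADPH regeneration ran the reaction 60 min at room temperature. Luciferin was read by luminescence, normalized to 57 uM furafylline.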
# [2] = target: Glucocorticoid receptor (Homo sapiens) (UniProt P04150); assay: GR-GFP Redistribution (AID 450;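 active means compounds whose dose series gives a full or clear partial fitted curve of increased nuclear translocation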; further: potency means the concentration at half of the fitted maximal effect); settings: U2OS GR-GFP nuclear translocation, laser cytometry, 2 h
# [3] = target: Glucocorticoid receptor (Homo sapiens) (UniProt P04150); assay: GR-EFC Redistribution (AID 451; calls by dose curve; further: potency means the concentration at half of the fitted maximal effect); settings: CHO-K1 GR-EFC translocation, beta-gal luminescence, 2 h
# How it was run: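 CHO-K1 cells stably expressing nuclear-localized β-gal enzyme acceptor and GR fused C-terminally to the enzyme donor fragment; ligand-driven nuclear translocation restores β-gal by complementation. Compounds titrated up to 46 uM final, 2 h at 37 °C; luminescence read.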
# [4] = target: Mitogen-activated protein kinase 10 (Mus musculus) (UniProt Q61831); assay: JNK3 AlphaScreen Assay (AID 530);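 further: kinase came from lysate of stimulated human HepG2 cells; signal reports phosphorylation of biotinylated GST-cJun 1-79 at Ser73 with 10 µM ATP; on the % scale 0 is the no-effect control and ±100 the full control effect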
# How it was run: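 JNK3 came from HepG2 lysates pre-activated with IL-1beta and TNF-alpha and phosphorylated biotinylated GST-cJun (1-79) at 10 uM ATP, pH 7.6, room temperature. Compounds were titrated. AlphaScreen signal used anti-phospho-cJun (Ser73) antibody.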
# [5] = target: 3',5'-cyclic-AMP phosphodiesterase 4B (Homo sapiens) (UniProt Q07343); assay: qHTS Assay for Inhibitors of PDE-IV (AID 607; active means well fitted activation curve with a large enough effect in the main read-out, with a control signal flat, not every such curve was filed as active; further: % of control where 0% means no effect)
# How it was run: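 Cell-based read-out of cAMP via a modified cyclic nucleotide-gated channel and membrane potential dye (535/590 nm) in HEK293 cells expressing PDE4 endogenously. Compounds tested up to 22.9 uM final; 100 uM RO 20-1724 reference.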
# [6] = qHTS Assay for Lipid Storage Modulators (AID 1519; calls by dose curve); settings: Drosophila S3 cells, BODIPY lipid droplet/cell ratio, laser cytometry, cells loaded with oleic acid
# How it was run: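 Cells seeded at 5,000 per well were treated with compounds over a concentration series and loaded with oleic acid (400 uM, as added). Lipid droplet fluorescence (488 nm excitation, 500-530 nm channel) was read by laser-scanning cytometry and normalized to 20 uM Triacsin C.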
# [7] = AP1 Signaling Pathway (AID 357); settings: ME-180 AP-1-bla reporter, EGF-induced, beta-lactamase ratio, 5 h; further: on the % scale 0 is the no-effect control and ±100 the full control effect
# How it was run: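 Titration-series screen for positive or negative modulators of EC50 EGF-induced signaling in ME-180 cells carrying an AP-1-driven beta-lactamase reporter. After 5 hours at 37 degrees Celsius, CCF4 460nm/530nm emission ratio gave %Activity; AC50 values derived.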
# [8] = NFAT Signaling Pathway (AID 444); settings: Jurkat NFAT-bla M1, carbachol, beta-lactamase ratio, 5 h;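 further: carbachol stimulus at about its EC50 of 1 µM final; on the % scale 0 is the no-effect control and ±100 the full control effect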
# How it was run: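 Jurkat cells carrying an NFAT-driven β-lactamase reporter and co-transfected muscarinic M1 receptor were treated with compound plus carbachol (1 uM final, an EC50 level) for 5 h at 37 °C. CCF4 loading followed for 1 h at RT; 460/530 nm ratio gave %activity.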
# [9] = Stat Signaling Pathway (AID 446); settings: ME-180 SIE beta-lactamase reporter, IL-6 stimulated, 5 h;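 further: ME-180 cervical cancer cells given 40 pM IL-6 alongside compound; SIE-controlled beta-lactamase reporter measured as 460/530 nm FRET emission ratio; on the % scale 0 is the no-effect control and ±100 the full control effect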
# How it was run: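 Reporter line: ME-180 cervical carcinoma, SIE-beta-lactamase. Treatment: compound with 40 pM IL-6, 5 hrs, 37 C, in low-serum OPTI-MEM with 10 mM HEPES pH 7.3. Detection: 460/530 nm fluorescence.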
# [10] = target: Guanine nucleotide-binding protein G(i) subunit alpha-1 (Homo sapiens) (UniProt P63096); assay: qHTS Assay for Inhibitors of RGS12 GoLoco Motif Activity (Green Fluorophore) (AID 879; active means well fitted curve in the direction sought with a large enough effect; an effect the other way counts as inactive or inconclusive;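 further: 0% = labeled peptide with Gαi1 and full inhibition = labeled peptide alone without protein; negative values mean loss of peptide binding seen as reduced polarization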)
# How it was run: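 Fluorescence polarization assay: 50 nM Gαi1 with 10 nM FITC-labeled RGS12 GoLoco peptide in 10 mM Tris pH 7.5, 150 mM NaCl, 0.1 mM GDP, 0.05% NP40, 10 min at room temperature with compound.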
# [11] = target: Pyruvate kinase (Leishmania mexicana) (UniProt Q27686); assay: qHTS Validation Assay for Inhibitors of Leishmania Mexicana Pyruvate Kinase (AID 945; active means well fitted curve in the direction sought with a large enough effect; an effect the other way counts as inactive or inconclusive;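 further: 0% = DMSO only neutral control wells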)
# How it was run: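 The enzyme is a highly purified E451W mutant of LmPYK used at 0.2 nM. It converts 0.5 mM PEP and 0.1 mM ADP over 1 h at room temperature; product ATP is quantified by luciferase luminescence relative to DMSO controls.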
# [12] = target: Pyruvate kinase PKM (Homo sapiens) (UniProt P14618); assay: qHTS Assay for Activators of Human Muscle Pyruvate Kinase (AID 954; active means well fitted curve in the direction sought with a large enough effect, not every such curve was filed as active;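 further: 0% = uninhibited enzyme and -100% = no enzyme or full thiadiazolimine inhibition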)
# How it was run: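 Human PKM2 activity is measured as ATP generation, detected by luciferase-coupled luminescence. The enzyme (0.1 nM) acts on 0.5 mM PEP and 0.1 mM ADP for 1 h at ambient temperature; data are normalized to uninhibited and full-inhibition wells.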
# [13] = target: Ubiquitin carboxyl-terminal hydrolase 1 (Homo sapiens) (UniProt O94782); assay: Inhibitors of USP1/UAF1: Pilot qHTS (AID 504865; active means well fitted curve in the direction sought with a large enough effect; an effect the other way counts as inactive or inconclusive;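 further: rhodamine fluorescence freed from ubiquitin-rhodamine substrate followed over time; top concentration of the series differs between compounds; on the % scale 0 is the no-effect control and ±100 the full control effect; nearly all actives have a fitted effect of over 35% in size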)
# How it was run: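 Kinetic fluorescence assay: 1nM USP1/UAF1, 15 min compound preincubation, then 150nM Ub-Rho; 480/540 nm.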
# [14] = target: ATP-dependent 6-phosphofructokinase (Trypanosoma brucei brucei) (UniProt O15648); assay: qHTS Assay to Find Inhibitors of T. brucei phosphofructokinase: hit validation (AID 492961; active means well fitted curve in the direction sought with a large enough effect; an effect the other way counts as inactive or inconclusive)
# How it was run: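 Reaction: 0.1 M triethanolamine pH 8.0, 5 mM MgCl2, F6P 0.5 mM, ATP 0.1 mM, PFK 1.25 nM, 45 min RT. Read-out: ADP-Glo luminescence. Analysis: concentration-response fits, classed by r2 and efficacy.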
# [15] = target: Luciferin 4-monooxygenase (Photinus pyralis) (UniProt P08659); assay: Biochemical firefly luciferase enzyme assay for NPC (AID 624030; active means well fitted curve in the direction sought with a large enough effect; an effect the other way counts as inactive or inconclusive;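 further: purified P. pyralis luciferase at 10 nM with luciferin and ATP substrate; 0% = DMSO and -100% = full luciferase inhibition by PTC124 control; nearly all actives have a fitted effect of over 70% in size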)
# How it was run: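 Counter-screen for direct inhibition of the luciferase enzyme by approved-drug library compounds, run at 10 nM enzyme in 50 mM Tris acetate (final). Luminescence was read within 5 min of enzyme-buffer addition and normalized to PTC124 versus DMSO (0%).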
# [16] = qHTS profiling for inhibitors of Plasmodium falciparum proliferation (AID 504749; active means well fitted curve in the direction sought with a large enough effect; an effect the other way counts as inactive or inconclusive;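 further: 0% = DMSO vehicle and full inhibition = artemisinin control; nearly all actives have a fitted effect of over 60% in size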); settings: P. falciparum in erythrocytes, SYBR Green DNA, 72 h, at 28.7 µM (top of the series)
# How it was run: (§1)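 P. falciparum-infected erythrocytes (0.3% parasitemia, 2.5% hematocrit final) were exposed to compounds for 72 h at 37 C in 5% CO2, then lysed with SYBR Green buffer overnight at room temperature; parasite DNA fluorescence was normalized to artemisinin and DMSO controls.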
# AS120 = assay: as above; settings: P. falciparum in erythrocytes, SYBR Green DNA, 72 h; series mostly up to 28.7 µM
# How it was run: as §1
# CP238 = assay: as above; settings: P. falciparum in erythrocytes, SYBR Green DNA, 72 h; series mostly up to 12.8 µM
# How it was run: as §1
# CP265 = assay: as above; settings: P. falciparum in erythrocytes, SYBR Green DNA, 72 h; series mostly up to 12.8 µM
# How it was run: as §1
# FAB9 = assay: as above; settings: P. falciparum in erythrocytes, SYBR Green DNA, 72 h; series mostly up to 12.8 µM
# How it was run: as §1
# [17] = measured here: cell count channel max response
# [18] = measured here: lipid channel max response
# [19] = at 7.69 µM (top of the series) unless noted
# Ubiquitin carboxyl-terminal hydrolase 1 (Homo sapiens), sequence (O94782 whole entry, looked up): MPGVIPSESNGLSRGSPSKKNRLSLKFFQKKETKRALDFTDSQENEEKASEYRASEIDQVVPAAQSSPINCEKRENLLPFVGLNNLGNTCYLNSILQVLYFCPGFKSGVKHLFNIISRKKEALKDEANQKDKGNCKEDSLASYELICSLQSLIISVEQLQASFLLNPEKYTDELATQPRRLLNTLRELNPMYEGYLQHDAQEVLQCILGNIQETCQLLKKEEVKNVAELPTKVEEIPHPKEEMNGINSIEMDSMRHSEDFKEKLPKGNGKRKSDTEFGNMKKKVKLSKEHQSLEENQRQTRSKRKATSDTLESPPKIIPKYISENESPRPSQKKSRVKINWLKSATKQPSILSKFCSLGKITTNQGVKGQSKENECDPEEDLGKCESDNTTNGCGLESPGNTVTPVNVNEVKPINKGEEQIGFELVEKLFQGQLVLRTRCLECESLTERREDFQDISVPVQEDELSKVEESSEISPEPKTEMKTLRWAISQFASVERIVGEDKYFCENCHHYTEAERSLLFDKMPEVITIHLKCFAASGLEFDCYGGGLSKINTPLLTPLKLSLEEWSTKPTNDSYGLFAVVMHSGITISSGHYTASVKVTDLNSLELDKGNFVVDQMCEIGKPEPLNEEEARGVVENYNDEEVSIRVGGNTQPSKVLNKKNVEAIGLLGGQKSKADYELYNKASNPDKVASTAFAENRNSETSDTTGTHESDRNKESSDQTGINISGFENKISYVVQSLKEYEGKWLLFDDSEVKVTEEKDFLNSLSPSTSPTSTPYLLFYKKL
# Cytochrome P450 1A2 (Homo sapiens), sequence (P05177 whole entry, looked up): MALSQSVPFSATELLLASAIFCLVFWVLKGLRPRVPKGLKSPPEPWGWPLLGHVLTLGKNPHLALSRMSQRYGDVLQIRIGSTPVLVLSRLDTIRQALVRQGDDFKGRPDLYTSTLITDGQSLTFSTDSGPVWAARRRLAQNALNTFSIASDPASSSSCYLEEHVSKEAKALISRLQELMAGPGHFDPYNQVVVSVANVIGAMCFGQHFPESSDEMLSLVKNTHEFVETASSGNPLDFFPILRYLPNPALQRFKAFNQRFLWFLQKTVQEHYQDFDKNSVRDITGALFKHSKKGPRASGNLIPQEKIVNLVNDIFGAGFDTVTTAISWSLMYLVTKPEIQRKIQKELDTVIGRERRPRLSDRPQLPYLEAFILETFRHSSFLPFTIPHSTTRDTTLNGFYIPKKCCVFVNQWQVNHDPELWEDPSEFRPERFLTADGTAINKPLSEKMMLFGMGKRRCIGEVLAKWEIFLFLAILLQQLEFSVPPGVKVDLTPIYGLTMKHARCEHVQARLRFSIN
# Pyruvate kinase (Leishmania mexicana), sequence (Q27686 2-499 E452W): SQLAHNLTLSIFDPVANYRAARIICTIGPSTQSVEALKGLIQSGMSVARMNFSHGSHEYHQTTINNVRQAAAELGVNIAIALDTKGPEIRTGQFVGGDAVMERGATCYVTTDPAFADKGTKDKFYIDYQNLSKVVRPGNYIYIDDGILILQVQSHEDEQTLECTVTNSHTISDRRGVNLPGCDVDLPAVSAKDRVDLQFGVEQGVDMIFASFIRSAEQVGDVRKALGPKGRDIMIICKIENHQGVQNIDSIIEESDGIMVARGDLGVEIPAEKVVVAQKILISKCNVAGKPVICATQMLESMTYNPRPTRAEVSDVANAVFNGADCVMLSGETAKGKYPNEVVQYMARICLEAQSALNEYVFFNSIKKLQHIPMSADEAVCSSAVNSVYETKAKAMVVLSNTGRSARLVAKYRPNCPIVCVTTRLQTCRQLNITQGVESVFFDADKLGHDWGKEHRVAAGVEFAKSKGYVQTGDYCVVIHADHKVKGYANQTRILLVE
# Pyruvate kinase PKM (Homo sapiens), sequence (P14618 whole entry, looked up): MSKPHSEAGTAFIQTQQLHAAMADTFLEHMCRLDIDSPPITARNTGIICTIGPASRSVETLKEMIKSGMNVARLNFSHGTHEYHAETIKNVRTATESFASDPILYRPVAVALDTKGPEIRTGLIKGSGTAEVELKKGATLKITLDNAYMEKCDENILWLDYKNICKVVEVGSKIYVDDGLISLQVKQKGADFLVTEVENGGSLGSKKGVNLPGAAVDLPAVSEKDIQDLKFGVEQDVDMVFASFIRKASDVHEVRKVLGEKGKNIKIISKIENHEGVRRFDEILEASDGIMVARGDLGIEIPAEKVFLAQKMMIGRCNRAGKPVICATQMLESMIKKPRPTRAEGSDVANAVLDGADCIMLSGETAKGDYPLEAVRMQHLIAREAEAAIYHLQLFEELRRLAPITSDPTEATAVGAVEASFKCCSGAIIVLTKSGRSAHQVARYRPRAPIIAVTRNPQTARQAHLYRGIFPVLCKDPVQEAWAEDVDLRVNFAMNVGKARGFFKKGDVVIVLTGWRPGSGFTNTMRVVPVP
# Glucocorticoid receptor (Homo sapiens), sequence (P04150 whole entry, looked up, the tested form may be a part): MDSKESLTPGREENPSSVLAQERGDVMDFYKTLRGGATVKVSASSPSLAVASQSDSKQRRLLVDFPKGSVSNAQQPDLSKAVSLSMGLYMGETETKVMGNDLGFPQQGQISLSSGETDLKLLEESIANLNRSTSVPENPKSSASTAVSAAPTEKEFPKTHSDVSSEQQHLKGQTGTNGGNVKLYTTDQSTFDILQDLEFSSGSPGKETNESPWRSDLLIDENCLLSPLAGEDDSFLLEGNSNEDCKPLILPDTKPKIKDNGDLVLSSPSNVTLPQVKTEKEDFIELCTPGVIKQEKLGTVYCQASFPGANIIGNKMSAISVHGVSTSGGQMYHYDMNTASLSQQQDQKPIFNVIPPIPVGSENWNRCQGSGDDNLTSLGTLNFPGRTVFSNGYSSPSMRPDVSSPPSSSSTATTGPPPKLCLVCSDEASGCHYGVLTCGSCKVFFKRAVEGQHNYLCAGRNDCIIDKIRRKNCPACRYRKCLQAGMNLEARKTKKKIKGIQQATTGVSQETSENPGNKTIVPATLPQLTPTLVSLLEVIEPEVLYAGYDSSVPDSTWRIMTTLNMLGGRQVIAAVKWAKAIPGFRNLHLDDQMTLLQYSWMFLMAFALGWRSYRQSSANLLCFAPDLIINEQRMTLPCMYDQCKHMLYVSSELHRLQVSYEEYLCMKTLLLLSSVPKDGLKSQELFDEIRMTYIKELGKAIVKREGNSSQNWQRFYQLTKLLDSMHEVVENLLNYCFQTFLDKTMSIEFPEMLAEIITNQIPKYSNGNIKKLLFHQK
# 3',5'-cyclic-AMP phosphodiesterase 4B (Homo sapiens), sequence (Q07343 whole entry, looked up): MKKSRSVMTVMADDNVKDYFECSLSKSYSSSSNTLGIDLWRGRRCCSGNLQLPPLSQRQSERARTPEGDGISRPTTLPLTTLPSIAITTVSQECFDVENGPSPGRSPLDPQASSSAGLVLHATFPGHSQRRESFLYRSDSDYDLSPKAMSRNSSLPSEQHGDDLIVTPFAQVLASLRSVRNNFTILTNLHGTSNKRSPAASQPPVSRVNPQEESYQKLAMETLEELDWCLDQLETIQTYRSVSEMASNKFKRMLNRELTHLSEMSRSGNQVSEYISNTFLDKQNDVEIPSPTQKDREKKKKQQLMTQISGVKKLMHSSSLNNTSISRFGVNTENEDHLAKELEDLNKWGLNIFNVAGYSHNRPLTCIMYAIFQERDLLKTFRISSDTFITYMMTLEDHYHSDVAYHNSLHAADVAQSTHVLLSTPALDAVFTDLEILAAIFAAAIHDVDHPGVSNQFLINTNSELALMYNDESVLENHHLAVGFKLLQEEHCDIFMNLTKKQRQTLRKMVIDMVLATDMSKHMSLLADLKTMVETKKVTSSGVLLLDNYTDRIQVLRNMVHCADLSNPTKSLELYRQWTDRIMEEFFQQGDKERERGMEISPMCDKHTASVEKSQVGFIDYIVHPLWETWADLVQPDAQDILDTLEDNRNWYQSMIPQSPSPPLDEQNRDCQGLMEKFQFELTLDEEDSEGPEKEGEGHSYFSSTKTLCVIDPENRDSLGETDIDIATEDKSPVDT
# Guanine nucleotide-binding protein G(i) subunit alpha-1 (Homo sapiens), sequence (P63096 whole entry, looked up): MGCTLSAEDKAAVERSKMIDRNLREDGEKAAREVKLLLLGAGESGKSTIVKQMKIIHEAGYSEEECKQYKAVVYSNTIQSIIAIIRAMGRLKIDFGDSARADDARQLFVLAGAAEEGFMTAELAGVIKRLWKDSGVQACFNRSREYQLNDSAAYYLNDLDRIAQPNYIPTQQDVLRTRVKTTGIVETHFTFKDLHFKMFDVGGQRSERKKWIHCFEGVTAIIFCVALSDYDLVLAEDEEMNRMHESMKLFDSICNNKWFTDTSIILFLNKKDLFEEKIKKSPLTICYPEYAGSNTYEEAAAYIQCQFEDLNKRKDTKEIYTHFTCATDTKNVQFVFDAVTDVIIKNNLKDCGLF
# Luciferin 4-monooxygenase (Photinus pyralis), sequence (P08659 whole entry, looked up): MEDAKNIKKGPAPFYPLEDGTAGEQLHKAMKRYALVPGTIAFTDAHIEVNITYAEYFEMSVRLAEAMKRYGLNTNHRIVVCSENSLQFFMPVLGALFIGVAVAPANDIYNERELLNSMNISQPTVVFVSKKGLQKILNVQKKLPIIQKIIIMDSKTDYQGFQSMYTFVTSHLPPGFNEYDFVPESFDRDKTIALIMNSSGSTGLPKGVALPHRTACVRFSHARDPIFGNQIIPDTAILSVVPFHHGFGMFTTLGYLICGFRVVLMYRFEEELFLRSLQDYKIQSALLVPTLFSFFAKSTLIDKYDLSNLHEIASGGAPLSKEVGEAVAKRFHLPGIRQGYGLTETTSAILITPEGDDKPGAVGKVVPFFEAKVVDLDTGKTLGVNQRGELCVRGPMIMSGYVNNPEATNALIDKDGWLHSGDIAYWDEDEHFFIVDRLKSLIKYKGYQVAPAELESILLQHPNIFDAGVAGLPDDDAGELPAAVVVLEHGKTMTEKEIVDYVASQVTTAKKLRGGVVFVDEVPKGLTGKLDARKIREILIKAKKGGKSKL
smiles,measurement,setting,value
CN1CCN(c2ncc3nc(-c4ccccc4)c(=O)n(CCC#N)c3n2)CC1,Potency,[1],20 µM (active)
same,Potency,[2],> 9.22 µM (inactive)
same,Potency,[3],> 46 µM (inactive)
same,Potency,[4],inactive
same,Potency,[5],inactive
same,"activity change, negative = inhibition",[6]; at 57.5 µM (top of the series),6.29% (inactive)
same,max response,[6]; [17],19.8%
same,max response,[6]; [18],27.5%
Cn1c(=O)c(-c2ccccc2)nc2cnc(N3CCNCC3)nc21,Potency,[1],12.6 µM (active)
same,Potency,[2],> 9.22 µM (inactive)
same,Potency,[3],> 46 µM (inactive)
same,Potency,[4],inactive
same,Potency,[5],inactive
same,"activity change, negative = inhibition",[6]; at 57.5 µM (top of the series),5.44% (inactive)
same,max response,[6]; [17],18.4%
same,max response,[6]; [18],28.4%
N[C@H](C(=O)N[C@@H]1C(=O)N2C(C(=O)O)=C(Cl)CS[C@@H]12)c1ccccc1,"activity change, negative = inhibition",[7]; at 17.2 µM (top of the series),6.26% (inactive) and -9.38% (inactive)
same,"activity change, negative = inhibition",[7]; at 38 µM (top of the series),-4.53% (inactive)
same,Potency,[1],inactive
same,"activity change, negative = inhibition",[8]; at 17.2 µM (top of the series),-10.5% (inactive) and 0.734% (inactive)
same,"activity change, negative = inhibition",[8]; at 38 µM (top of the series),5.52% (inactive)
same,"activity, negative = inhibition",[9]; at 17.2 µM (top of the series),-10.4% (inactive) and 2.37% (inactive)
same,"activity, negative = inhibition",[9]; at 38 µM (top of the series),22.7% (inactive)
same,Potency,[2],> 46 µM (inactive) and > 20.6 µM (inactive)
same,Potency,[3],> 46 µM (inactive) and > 20.6 µM (inactive)
same,Potency,[4],inactive
same,Potency,[5],inactive
same,Potency,[10],inactive
same,outcome,[11],inactive
same,outcome,[12],inactive
same,"activity change, negative = inhibition",[6]; at 25.7 µM (top of the series),-0.721% (inactive) and -1.78% (inactive)
same,max response,[6]; [17],-2.76% and 11.1%
same,max response,[6]; [18],-3.03% and 9.1%
same,Potency,[13],inactive
CCCCCN(CCCCC)C(=O)[C@H](CCC(=O)O)NC(=O)c1ccc(Cl)c(Cl)c1,"activity change, negative = inhibition",[7]; at 17.2 µM (top of the series),-2.01% (inactive)
same,"activity change, negative = inhibition",[7]; at 38 µM (top of the series),3.64% (inactive)
same,Potency,[1],inactive
same,"activity change, negative = inhibition",[8]; at 17.2 µM (top of the series),-6.01% (inactive)
same,"activity change, negative = inhibition",[8]; at 38 µM (top of the series),-3.5% (inactive)
same,"activity, negative = inhibition",[9]; at 17.2 µM (top of the series),-27.7% (inactive)
same,"activity, negative = inhibition",[9]; at 38 µM (top of the series),-25.5% (inactive)
same,Potency,[2],> 46 µM (inactive) and > 20.6 µM (inactive)
same,Potency,[3],> 46 µM (inactive) and > 20.6 µM (inactive)
same,Potency,[4],inactive
same,Potency,[10],inactive
same,outcome,[11],inactive
same,outcome,[12],inactive
same,"activity change, negative = inhibition",[6]; at 25.7 µM (top of the series),-1.39% (inactive)
same,max response,[6]; [17],-23.7%
same,max response,[6]; [18],-25%
same,Potency,[13],inactive
N#CCCn1c(=O)c(CCc2ccccc2)nc2cnc(N3CCOCC3)nc21,"activity change, negative = inhibition",[8]; [19],-3.78% (inactive)
same,"activity, negative = inhibition",[9]; [19],26.7% (inactive)
same,Potency,[2],> 9.22 µM (inactive)
same,Potency,[3],> 46 µM (inactive)
same,Potency,[4],inactive
same,"activity change, negative = inhibition",[6]; at 57.5 µM (top of the series),4.17% (inactive)
same,max response,[6]; [17],19.8%
same,max response,[6]; [18],22.7%
N[C@@H](CO)C(=O)NNCc1ccc(O)c(O)c1O,"activity change, negative = inhibition",[7]; at 17.2 µM (top of the series),2.07% (inactive)
same,"activity change, negative = inhibition",[7]; at 38 µM (top of the series),14.8% (inactive)
same,Potency,[1],inactive
same,"activity change, negative = inhibition",[8]; at 17.2 µM (top of the series),-8.03% (inactive)
same,"activity change, negative = inhibition",[8]; at 38 µM (top of the series),-7.62% (inactive)
same,"activity, negative = inhibition",[9]; at 17.2 µM (top of the series),-0.902% (inactive)
same,"activity, negative = inhibition",[9]; at 38 µM (top of the series),4.31% (inactive)
same,Potency,[5],inactive
same,outcome,[11],inactive
same,outcome,[12],inactive
same,"activity change, negative = inhibition",[6]; at 25.7 µM (top of the series),-1.23% (inactive)
same,max response,[6]; [17],-4.75%
same,max response,[6]; [18],-6.43%
same,outcome,[14],inactive
same,Potency,[13],inactive
same,outcome,[15],inactive
same,"activity, negative = inhibition",[16]; parasite line A,21.9% (inactive)
same,"activity, negative = inhibition",[16]; parasite line B,19.7% (inactive)
same,Potency,AS120,inactive
same,Potency,CP238,inactive
same,Potency,CP265,inactive
same,Potency,FAB9,inactive
